Test results taken from PubChem BioAssay (NCI).
About 83,000 compounds went through this panel and 20% of them were active in at least one assay; those are over-represented in the sample as a whole.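 Single-dose data. Exposure time 48 hours. Values below 10 considered active.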 Unmarked numbers belong to inactive results. Activity calls are given as the source filed them.

Test system: MDA-MB-468 breast
Assay: NCI-60 one-dose screen, 48 h (100 = growth as untreated, 0 = no growth, -100 = all killed)
Conditions: 10 µM unless noted

Point of comparison: `CCOC(=O)c1cn2ncnc(Oc3ccc(NC(=O)NCCN(CC)CC)c(Cl)c3)c2c1C`, growth 52.8%. Against it:
- CCOC(=O)C1=C(C)N=C2Sc3cc(OC(F)(F)F)ccc3N2[C@H]1c1ccccn1 — lower, 29.1%
- CCN1CCN(CC(=O)Nc2nc3ccc(NCc4ccc(F)cc4)cc3s2)CC1 — higher, 86.1%
- CC(=O)N1N=C(c2ccc3c(c2)OCO3)CC1c1c(C)nn(-c2ccccc2)c1N(C)Cc1ccccc1 (centres undefined) — higher, 61.5%
- O=C(Nc1ccccc1Cl)c1cnc2ccc(C3CCNCC3)cn12 — higher, 63.3%
- COc1ccc(/C=C/C(=O)c2cc(OC)c(OC)c(OC)c2)cc1OCC(=O)Nc1nc2ccc(OC(F)(F)F)cc2s1 — higher, 55.1%
- Oc1ccc(CCCCCCc2ccc(O)cc2)cc1 — higher, 99.5%
- CC(=O)O[C@@H]1CCN2C(=O)N(C)c3ccccc3[C@@H]2C1 — higher, 126%
- O=C(COc1cccc2cccnc12)Nc1ccc(C(=O)/C=C/c2ccc(Cl)cc2)cc1 — higher, 89.3%
- CC1(C)OB(O)c2cc(-c3nc4ccc5[nH]ncc5c4c4c3CCCC4)ccc21 — higher, 69.5%
- Cn1c(=O)[nH]c(=O)c2nc(CCC(=O)NCCC(=O)O)c(=O)[nH]c21 — higher, 102%

In the case of `O=C1Nc2cc(-c3ccc(NS(=O)(=O)c4ccccc4)cc3)ccc2/C1=C/c1ccc[nH]1`, the growth is reported as -7.8% (active).
In the case of `O=C(c1ccc(-c2nc(CSc3nc4ccccc4s3)no2)cc1)N1CCSCC1`, the growth is reported as 4.1% (active).
`CN(C)c1ccc(-c2ccc3c(c2)c(-c2ccccc2)nc(=O)n3C)cn1` was tested, and the growth was 5.69% (active).
